# Assay results taken from PubChem BioAssay (EPA / NIEHS).
# Results filed as inconclusive are left out. Calls of active or inactive are those of the source. Rule for the calls, unless noted: active = hit-call score of the fitted dose curve at least 0.9, where 1 is the maximum; inactive = score below 0.9.
# Experiments:
# [1] = ATG_BRE_CIS: Attagene CIS-FACTORIAL HepG2 Assay for human Bone Morphogenetic Protein (BMP) Response Element (BRE) (AID 2282933); conditions: HepG2 BMP response element reporter, Attagene transcription factor profiling; actives raise or lower the signal
# Method in brief: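 Gain- or loss-of-signal was derived by bidirectional fitting against DMSO controls. The signal came from reporter mRNA, measured by RT-PCR and capillary electrophoresis, in HepG2 cells transiently carrying multiple reporter units and dosed for 24 h.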
# [2] = ATG_E_Box_CIS: Attagene CIS-FACTORIAL HepG2 Assay for human Enhancer Box (E-box) (AID 2282936); conditions: HepG2 E-box cis-reporter transcription, actives raise or lower the signal
# Method in brief: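 First, HepG2 cells receive multiple cis-regulated reporter constructs by transient transfection. Next, chemicals are applied for 24 h. Finally, reporter mRNA is quantified via RT-PCR and capillary electrophoresis, with DMSO as baseline.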
# [3] = ATG_PBREM_CIS: Attagene CIS-FACTORIAL HepG2 Assay for human Phenobarbital-responsive Enhancer Module (PBREM) (AID 2282955); conditions: HepG2 PBREM cis-reporter, Attagene multiplexed transcription; actives raise or lower the signal
# Method in brief: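 Fluorescence of labelled reporter cDNA fragments, resolved by capillary electrophoresis, gives mRNA induction in transfected HepG2 cells treated for 24 h; DMSO serves as negative control and baseline.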
# [4] = ATG_PPRE_CIS: Attagene CIS-FACTORIAL HepG2 Assay for human Peroxisome Proliferator-activated Response Element (PPRE) (AID 2282958); conditions: HepG2 PPRE cis-element reporter, Attagene transcription factor profiling; actives raise or lower the signal
# Method in brief: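 Cells are first transfected transiently with the multiplexed reporter library, then dosed for 24 h. Total RNA is reverse-transcribed, amplified, fluorescently end-labeled and HpaI-cut before capillary electrophoresis; activity is fitted bidirectionally against DMSO controls.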
# [5] = ATG_SREBP_CIS: Attagene CIS-FACTORIAL HepG2 Assay for human Sterol Regulatory Element Binding (SREBP) (AID 2282962); conditions: HepG2 Attagene cis-factorial SREBP reporter, mRNA; actives raise or lower the signal
# Method in brief: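 Transfected HepG2 (cis-regulated reporter library, endogenous TFs) → compound 24 h → total RNA → oligo(dT) RT → reporter-specific PCR → FAM primer extension, HpaI cut → CE fluorescence. Fit bidirectional vs DMSO.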
# [6] = molecular target: X-box-binding protein 1 (Homo sapiens) (UniProt P17861); assay: ATG_Xbp1_CIS: Attagene CIS-FACTORIAL HepG2 Assay for human X-box Binding Protein 1 (XBP1) (AID 2282972); conditions: HepG2 XBP1 cis-element reporter, Attagene multiplex; actives raise or lower the signal
# Sequence of X-box-binding protein 1 (Homo sapiens) (P17861 whole entry, looked up): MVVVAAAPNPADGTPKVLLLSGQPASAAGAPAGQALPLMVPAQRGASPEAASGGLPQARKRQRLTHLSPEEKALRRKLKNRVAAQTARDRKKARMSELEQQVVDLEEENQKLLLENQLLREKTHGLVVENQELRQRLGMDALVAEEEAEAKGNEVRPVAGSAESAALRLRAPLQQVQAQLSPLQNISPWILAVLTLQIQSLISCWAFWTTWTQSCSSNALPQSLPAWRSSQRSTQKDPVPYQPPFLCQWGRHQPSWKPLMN
# Method in brief: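 HepG2, transient MRTU transfection (cis-promoter driven), 24 h compound exposure. Total RNA → oligo(dT) RT → PCR → 6-FAM labeling → HpaI cut → CE. Bidirectional fit vs DMSO.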
# [7] = ATG_M_06_TRANS: Attagene TRANS-FACTORIAL HepG2 Assay for M06 Transcription Factor (Internal Marker) (AID 2282983; active = hit-call score of the fitted dose curve at least 0.9, where 1 is the maximum;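 note: reporter transcript level by RT-PCR then capillary electrophoresis fluorescence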); conditions: HepG2 Attagene TRANS M06 internal marker reporter
# Method in brief: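 Cells: HepG2, transient multi-reporter transfection. Exposure: 24 h. Detection: RT-PCR, 6-FAM labelling, HpaI digestion (2 h, 37 °C), capillary electrophoresis. Baseline: DMSO.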
# [8] = molecular target: Nuclear respiratory factor 1 (Homo sapiens) (UniProt Q16656); assay: ATG_NRF1_CIS: Attagene CIS-FACTORIAL HepG2 Assay for human Nuclear Respiratory Factor 1 (NRF1) Orphan Gene (AID 2282987); conditions: HepG2 NRF1 cis-element reporter, Attagene multiplex; actives raise or lower the signal
# Sequence of Nuclear respiratory factor 1 (Homo sapiens) (Q16656 whole entry, looked up, the tested form may be a part): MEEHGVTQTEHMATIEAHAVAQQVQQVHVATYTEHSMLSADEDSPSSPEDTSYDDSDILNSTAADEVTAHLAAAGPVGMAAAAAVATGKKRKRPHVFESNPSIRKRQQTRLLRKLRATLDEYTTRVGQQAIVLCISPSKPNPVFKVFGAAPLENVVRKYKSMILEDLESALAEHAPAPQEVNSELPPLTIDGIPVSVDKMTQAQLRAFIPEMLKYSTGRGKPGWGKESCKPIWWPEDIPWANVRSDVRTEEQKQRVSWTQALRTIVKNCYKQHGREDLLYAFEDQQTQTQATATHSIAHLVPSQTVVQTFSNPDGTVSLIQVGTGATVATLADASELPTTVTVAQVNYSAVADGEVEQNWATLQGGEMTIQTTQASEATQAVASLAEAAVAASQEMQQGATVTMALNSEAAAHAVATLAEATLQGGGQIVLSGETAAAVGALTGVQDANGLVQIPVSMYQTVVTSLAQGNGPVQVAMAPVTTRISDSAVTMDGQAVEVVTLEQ
# Method in brief: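 Fluorescence intensity of labelled reporter cDNA fragments, resolved by capillary electrophoresis, served as readout for NRF1 cis-element activity. Transiently transfected HepG2 cells were dosed for 24 hours; activity in either direction was fitted against DMSO negative control.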
# [9] = molecular target: human Retinoid X Receptor beta (RXRb), RXRB (gene 6257) (UniProt P28702); assay: ATG_RXRb_TRANS: Attagene TRANS-FACTORIAL HepG2 Assay for human Retinoid X Receptor beta (RXRb) (AID 2283013; active = hit-call score of the fitted dose curve at least 0.9, where 1 is the maximum)
# Sequence of human Retinoid X Receptor beta (RXRb), RXRB (gene 6257) (P28702 whole entry, looked up): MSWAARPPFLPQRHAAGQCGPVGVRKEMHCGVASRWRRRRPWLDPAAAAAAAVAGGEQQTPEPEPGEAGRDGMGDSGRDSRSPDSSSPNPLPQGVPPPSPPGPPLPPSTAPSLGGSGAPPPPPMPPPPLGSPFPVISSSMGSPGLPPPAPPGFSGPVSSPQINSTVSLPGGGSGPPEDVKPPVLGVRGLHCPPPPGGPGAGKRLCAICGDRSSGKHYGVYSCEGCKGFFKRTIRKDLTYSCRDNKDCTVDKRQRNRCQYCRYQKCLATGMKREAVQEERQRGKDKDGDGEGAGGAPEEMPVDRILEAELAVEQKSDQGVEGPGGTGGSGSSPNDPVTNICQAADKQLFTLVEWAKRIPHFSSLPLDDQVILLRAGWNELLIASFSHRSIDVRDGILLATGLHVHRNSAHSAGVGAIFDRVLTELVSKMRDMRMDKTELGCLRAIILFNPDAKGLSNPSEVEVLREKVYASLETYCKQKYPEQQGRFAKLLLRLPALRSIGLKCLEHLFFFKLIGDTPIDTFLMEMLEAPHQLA
# Method in brief: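 Multiplexed TRANS reporter assay in HepG2; 24 h dosing; reporter mRNA by RT-PCR/CE fluorescence; gain-of-signal relative to DMSO.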
# [10] = molecular target: Cellular tumor antigen p53 (Homo sapiens) (UniProt P04637); assay: TOX21_p53_BLA_p5_ratio: Tox21 HCT-116 p53 Agonism Beta-lactamase Assay, Ratio, Phase 5 (AID 2283599; active = hit-call score of the fitted dose curve at least 0.9, where 1 is the maximum)
# Sequence of Cellular tumor antigen p53 (Homo sapiens) (P04637 whole entry, looked up): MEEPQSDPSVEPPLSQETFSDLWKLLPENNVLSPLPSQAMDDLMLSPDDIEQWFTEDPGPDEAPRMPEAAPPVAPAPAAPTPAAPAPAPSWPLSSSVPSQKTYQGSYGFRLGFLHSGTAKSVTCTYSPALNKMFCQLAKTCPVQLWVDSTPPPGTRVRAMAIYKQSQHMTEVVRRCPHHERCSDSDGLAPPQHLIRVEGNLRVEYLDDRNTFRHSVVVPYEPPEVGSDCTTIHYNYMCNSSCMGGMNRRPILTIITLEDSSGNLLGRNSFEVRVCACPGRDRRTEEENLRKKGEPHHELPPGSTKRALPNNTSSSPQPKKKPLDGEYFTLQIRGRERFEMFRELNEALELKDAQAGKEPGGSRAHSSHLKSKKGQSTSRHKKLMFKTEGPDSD
# Method in brief: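 HCT-116 p53-bla cells (4000/well) plated 5 h, dosed with compound (217-fold DMSO dilution) for 16 h at 37 C; CCF4-AM substrate 2 h at room temperature. Activity is the 460/530 nm emission ratio (405 nm excitation), fitted in gain-of-signal direction versus DMSO.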
# [11] = molecular target: Cellular tumor antigen p53 (Homo sapiens) (UniProt P04637); assay: TOX21_p53_BLA_p4_ratio: Tox21 HCT-116 p53 Agonism Beta-lactamase Assay, Ratio, Phase 4 (AID 2283601; active = hit-call score of the fitted dose curve at least 0.9, where 1 is the maximum)
# Method in brief: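 HCT-116 p53 beta-lactamase reporter cells (4000/well) preincubated 5 h, then compound (217-fold dilution of DMSO stock) for 16 h at 37C. CCF4-AM substrate added 2 h at room temperature; 460/530 nm emission ratio fitted upward versus DMSO.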
# [12] = ATG_FoxO_CIS: Attagene CIS-FACTORIAL HepG2 Assay for human Forkhead box O (FoxO) (AID 2282943); conditions: HepG2 Attagene cis-reporter, FoxO element, mRNA; actives raise or lower the signal
# Method in brief: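 Transfected HepG2 reporter cells exposed to test chemical for 24 h; reporter RNA measured by reverse transcription, PCR and fluorescent capillary electrophoresis; curves fitted for increases and decreases against DMSO.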
# [13] = ATG_GRE_CIS: Attagene CIS-FACTORIAL HepG2 Assay for human Glucocorticoid Response Elements (GRE) (AID 2282947); conditions: HepG2 GRE cis-reporter, Attagene multiplex mRNA; actives raise or lower the signal
# Method in brief: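 Endogenous transcription factor activity is read through cis-element reporter constructs transiently transfected into HepG2 cells. After 24 h treatment, labelled RT-PCR products are resolved by capillary electrophoresis; DMSO sets baseline for bidirectional curve fitting.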
# [14] = molecular target: Hepatocyte nuclear factor 4-alpha (Homo sapiens) (UniProt P41235); assay: ATG_HNF4a_TRANS: Attagene TRANS-FACTORIAL HepG2 Assay for human Hepatocyte Nuclear Factor 4 alpha (HNF4a) (AID 2282982; active = hit-call score of the fitted dose curve at least 0.9, where 1 is the maximum); conditions: HepG2 HNF4a transactivation reporter, mRNA readout
# Sequence of Hepatocyte nuclear factor 4-alpha (Homo sapiens) (P41235 whole entry, looked up, the tested form may be a part): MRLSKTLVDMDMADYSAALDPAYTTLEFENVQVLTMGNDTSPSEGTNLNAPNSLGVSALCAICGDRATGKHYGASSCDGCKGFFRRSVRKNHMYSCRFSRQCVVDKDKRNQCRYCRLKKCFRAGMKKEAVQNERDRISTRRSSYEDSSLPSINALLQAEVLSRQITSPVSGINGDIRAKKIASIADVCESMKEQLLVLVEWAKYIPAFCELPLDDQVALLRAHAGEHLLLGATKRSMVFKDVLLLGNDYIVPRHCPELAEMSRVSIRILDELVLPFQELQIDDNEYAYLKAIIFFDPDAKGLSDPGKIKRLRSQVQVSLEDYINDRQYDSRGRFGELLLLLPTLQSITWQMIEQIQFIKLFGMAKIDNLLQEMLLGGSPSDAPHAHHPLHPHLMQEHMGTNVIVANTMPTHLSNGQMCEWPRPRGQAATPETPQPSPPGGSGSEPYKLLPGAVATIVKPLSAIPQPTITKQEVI
# Method in brief: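 Gain-of-signal mRNA induction, relative to DMSO vehicle, was read after 24 h compound treatment of HepG2 cells bearing transfected GAL4-UAS reporters. Detection used RT-PCR, 6-FAM primer extension and capillary electrophoresis.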
# [15] = ATG_NFI_CIS: Attagene CIS-FACTORIAL HepG2 Assay for human Nuclear Factor I (NFI) (AID 2282989); conditions: HepG2 cis-regulatory reporter, NFI response element transcription; actives raise or lower the signal
# Method in brief: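 After transient transfection of HepG2 with cis-promoter reporter constructs and 24 h dosing, RNA is reverse-transcribed, amplified, 6-FAM end-labelled and HpaI-digested before capillary analysis. Bidirectional curve fitting against DMSO.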
# [16] = molecular target: Peroxisome proliferator-activated receptor gamma (Homo sapiens) (UniProt P37231); assay: ATG_PPARg_TRANS: Attagene TRANS-FACTORIAL HepG2 Assay for human Peroxisome Proliferator-activated Receptor-gamma (PPARg) (AID 2283007; active = hit-call score of the fitted dose curve at least 0.9, where 1 is the maximum)
# Sequence of Peroxisome proliferator-activated receptor gamma (Homo sapiens) (P37231 whole entry, looked up, the tested form may be a part): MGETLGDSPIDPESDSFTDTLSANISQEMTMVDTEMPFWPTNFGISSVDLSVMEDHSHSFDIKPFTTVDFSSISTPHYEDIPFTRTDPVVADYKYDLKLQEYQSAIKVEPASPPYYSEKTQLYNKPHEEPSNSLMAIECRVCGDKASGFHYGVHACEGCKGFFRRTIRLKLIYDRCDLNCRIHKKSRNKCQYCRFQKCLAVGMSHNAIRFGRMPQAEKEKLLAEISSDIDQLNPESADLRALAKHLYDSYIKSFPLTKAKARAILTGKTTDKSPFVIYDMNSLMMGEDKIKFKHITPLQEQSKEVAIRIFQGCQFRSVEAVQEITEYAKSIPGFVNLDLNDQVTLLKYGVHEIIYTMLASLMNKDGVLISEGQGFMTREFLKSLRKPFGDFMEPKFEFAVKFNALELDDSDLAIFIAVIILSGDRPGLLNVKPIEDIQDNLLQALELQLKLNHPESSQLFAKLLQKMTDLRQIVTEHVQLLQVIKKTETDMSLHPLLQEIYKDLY
# Method in brief: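 A TRANS-format multiplexed reporter assay measures activity of an exogenous chimeric NR-Gal4 protein in HepG2 cells. After 24 h of chemical exposure, reporter transcripts are amplified, fluorescently labelled and sized by capillary electrophoresis, with gain of signal scored against DMSO.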
# [17] = molecular target: Nuclear receptor subfamily 1 group I member 2 (Homo sapiens) (UniProt O75469); assay: ATG_PXR_TRANS: Attagene TRANS-FACTORIAL HepG2 Assay for human Pregnane X Receptor (PXR) (AID 2283008; active = hit-call score of the fitted dose curve at least 0.9, where 1 is the maximum)
# Sequence of Nuclear receptor subfamily 1 group I member 2 (Homo sapiens) (O75469 whole entry, looked up, the tested form may be a part): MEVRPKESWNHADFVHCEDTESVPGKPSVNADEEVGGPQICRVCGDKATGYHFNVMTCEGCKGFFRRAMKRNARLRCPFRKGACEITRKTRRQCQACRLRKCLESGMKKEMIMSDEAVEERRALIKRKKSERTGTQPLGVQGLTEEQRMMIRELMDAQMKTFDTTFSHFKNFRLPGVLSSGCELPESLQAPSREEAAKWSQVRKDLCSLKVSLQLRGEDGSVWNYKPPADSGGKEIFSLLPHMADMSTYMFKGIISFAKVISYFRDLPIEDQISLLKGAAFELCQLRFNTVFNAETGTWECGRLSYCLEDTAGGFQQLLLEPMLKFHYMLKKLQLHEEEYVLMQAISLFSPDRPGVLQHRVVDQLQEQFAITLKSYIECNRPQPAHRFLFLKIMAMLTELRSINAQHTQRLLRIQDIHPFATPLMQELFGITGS
# Method in brief: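 Read-out is fluorescence of labelled reporter cDNA fragments separated by capillary electrophoresis after RT-PCR and HpaI digestion. Source: HepG2 cells carrying PXR-GAL4/UAS reporter constructs, treated 24 h; activity fitted upward relative to DMSO.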
# [18] = molecular target: Cellular tumor antigen p53 (Homo sapiens) (UniProt P04637); assay: TOX21_p53_BLA_p3_ratio: Tox21 HCT-116 p53 Agonism Beta-lactamase Assay, Ratio, Phase 3 (AID 2283596; active = hit-call score of the fitted dose curve at least 0.9, where 1 is the maximum)
# Method in brief: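 HCT116 p53-bla cells (4000/well) given compound in DMSO (217-fold dilution) after 5 h, incubated 16 h at 37C. CCF4-AM substrate 2 h at room temperature; 460/530 nm emission ratio, gain fitted against DMSO.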
# [19] = ATG_Sox_CIS: Attagene CIS-FACTORIAL HepG2 Assay for human SRY-box transcription factor (SOX) (AID 2282960); conditions: HepG2 Attagene cis-factorial SOX reporter, mRNA; actives raise or lower the signal
# Method in brief: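 Transient MRTU transfection of HepG2; 24 h compound incubation; TriZol RNA, oligo(dT) RT, PCR, 6-FAM primer extension, HpaI cut, CE. Bidirectional fit, DMSO = baseline.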
# [20] = molecular target: Retinoic acid receptor RXR-alpha (Homo sapiens) (UniProt P19793); assay: ATG_RXRa_TRANS: Attagene TRANS-FACTORIAL HepG2 Assay for human Retinoid X Receptor alpha (RXRa) (AID 2283012; active = hit-call score of the fitted dose curve at least 0.9, where 1 is the maximum)
# Sequence of Retinoic acid receptor RXR-alpha (Homo sapiens) (P19793 whole entry, looked up, the tested form may be a part): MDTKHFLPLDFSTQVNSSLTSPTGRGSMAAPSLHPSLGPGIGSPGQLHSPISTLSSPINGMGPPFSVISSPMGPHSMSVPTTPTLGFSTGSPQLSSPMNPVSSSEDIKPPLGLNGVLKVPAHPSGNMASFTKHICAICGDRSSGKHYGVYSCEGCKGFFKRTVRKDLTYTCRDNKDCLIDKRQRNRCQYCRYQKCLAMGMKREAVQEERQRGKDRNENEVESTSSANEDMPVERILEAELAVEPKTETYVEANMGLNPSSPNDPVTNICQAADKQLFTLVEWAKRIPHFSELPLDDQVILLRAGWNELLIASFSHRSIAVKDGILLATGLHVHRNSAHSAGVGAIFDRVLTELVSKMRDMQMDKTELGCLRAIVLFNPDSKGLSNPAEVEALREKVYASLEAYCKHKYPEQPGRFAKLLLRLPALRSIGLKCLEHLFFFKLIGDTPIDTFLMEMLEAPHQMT
# Method in brief: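 Cells (HepG2) carried transiently transfected GAL4-responsive reporter units. Following a 24 h chemical incubation, reporter mRNA induction was read via RT-PCR fragment analysis; DMSO served as negative control and baseline.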
compound,measurement,setting,value
CCCCOC(=O)CCC(=O)OCCCC,outcome,[1],inactive
same,outcome,[2],inactive
same,outcome,[3],inactive
same,outcome,[4],inactive
same,outcome,[5],inactive
same,outcome,[6],inactive
same,outcome,[7],inactive
same,outcome,[8],inactive
same,outcome,[9],inactive
same,outcome,[10],inactive
same,outcome,[11],inactive
Cc1cc(C)c(C2=C(OC(=O)CC(C)(C)C)C3(CCCC3)OC2=O)c(C)c1,outcome,[2],inactive
same,outcome,[12],inactive
same,outcome,[13],inactive
same,outcome,[3],inactive
same,outcome,[4],inactive
same,AC50,[6],104 µM (active)
same,outcome,[14],inactive
same,outcome,[7],inactive
same,outcome,[8],inactive
same,AC50,[15],145 µM (active)
same,AC50,[16],4.68 µM (active)
same,outcome,[17],inactive
[Cl][Sb]([Cl])[Cl],outcome,[2],inactive
same,outcome,[12],inactive
same,outcome,[13],inactive
same,outcome,[3],inactive
same,outcome,[4],inactive
same,outcome,[5],inactive
same,AC50,[6],143 µM (active)
same,outcome,[14],inactive
same,outcome,[7],inactive
same,outcome,[8],inactive
same,outcome,[15],inactive
same,outcome,[16],inactive
same,outcome,[18],inactive
same,outcome,[10],inactive
same,outcome,[11],inactive
O=[N+]([O-])O,outcome,[2],inactive
same,outcome,[12],inactive
same,outcome,[13],inactive
same,outcome,[19],inactive
same,outcome,[6],inactive
same,outcome,[14],inactive
same,outcome,[7],inactive
same,outcome,[8],inactive
same,outcome,[15],inactive
same,outcome,[16],inactive
CCC1CCC(=O)O1 (stereo not drawn),outcome,[1],inactive
same,outcome,[13],inactive
same,outcome,[19],inactive
same,outcome,[14],inactive
same,outcome,[7],inactive
same,outcome,[8],inactive
same,outcome,[9],inactive
CC1CCC(=O)O1 (stereo not drawn),outcome,[1],inactive
same,outcome,[2],inactive
same,outcome,[12],inactive
same,outcome,[13],inactive
same,outcome,[5],inactive
same,outcome,[6],inactive
same,outcome,[14],inactive
same,outcome,[8],inactive
same,outcome,[15],inactive
same,outcome,[17],inactive
same,outcome,[18],inactive
same,outcome,[10],inactive
same,outcome,[11],inactive
CCOC(=O)C1OC1(C)c1ccccc1 (stereo not drawn),outcome,[2],inactive
same,outcome,[12],inactive
same,outcome,[13],inactive
same,outcome,[3],inactive
same,outcome,[19],inactive
same,outcome,[5],inactive
same,outcome,[6],inactive
same,AC50,[16],100 µM (active)
same,outcome,[17],inactive
same,outcome,[20],inactive
same,outcome,[18],inactive
same,outcome,[10],inactive
same,outcome,[11],inactive
O=P(O)(Oc1ccccc1)Oc1ccccc1,outcome,[2],inactive
same,outcome,[12],inactive
same,outcome,[13],inactive
same,outcome,[3],inactive
same,outcome,[19],inactive
same,outcome,[5],inactive
same,outcome,[6],inactive
same,outcome,[14],inactive
same,outcome,[15],inactive
same,outcome,[16],inactive
same,outcome,[17],inactive
same,outcome,[20],inactive
same,outcome,[9],inactive
same,outcome,[18],inactive
same,outcome,[11],inactive
C[C@]12CC[C@H](O)C[C@H]1CC[C@@H]1[C@@H]2C[C@@H](O)[C@]2(C)[C@@H](C3=CC(=O)OC3)CC[C@]12O,outcome,[2],inactive
same,AC50,[13],6.51 µM (active)
same,outcome,[3],inactive
same,outcome,[4],inactive
same,outcome,[19],inactive
same,AC50,[6],3.98 µM (active)
same,outcome,[14],inactive
same,outcome,[7],inactive
same,AC50,[8],5.24 µM (active)
same,AC50,[15],2.61 µM (active)
same,AC50,[16],1.87 µM (active)
same,outcome,[17],inactive
same,outcome,[20],inactive
same,outcome,[9],inactive
C[N+](=O)[O-],outcome,[1],inactive
same,outcome,[13],inactive
same,outcome,[4],inactive
same,outcome,[19],inactive
same,outcome,[5],inactive
same,outcome,[6],inactive
same,outcome,[14],inactive
same,outcome,[7],inactive
same,outcome,[8],inactive
same,outcome,[15],inactive
same,outcome,[16],inactive
same,outcome,[20],inactive
same,outcome,[11],inactive
